Compound activity deposited in PubChem by National Center for Advancing Translational Sciences (NCATS).
A selection: hits, their analogues and other compounds. The true share with any hit is near 5.7%.
BAZ2B block = inhibitors of human BAZ2B bromodomain; Q9UIF8; AlphaScreen BAZ2B-H3K14Ac peptide displacement; Potency, µM (top dose mostly 114 µM), for the others: at the top dose activity change, negative = inhibition, usual class: inhibitors; actives 4.4% (n = 360,000); AID 504333; note: potency is the fitted concentration of half-maximal effect; % is set by controls: 0 for no effect and ±100 for the full control effect; nearly all actives have a fitted effect of over 60% in size
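Complex of BAZ2B and biotin-H3K14Ac (50 nM apiece) forms over 30 min at RT, then faces library compounds up to 110 uM for another 30 min; AlphaScreen beads added, 20 min dark incubation, luminescence read.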
PI5P4Ka inh = PI5P4K alpha (human) kinase inhibition; actives 1.2% (n = 330,000); AID 652105; max response, %; PI5P4Kalpha enzyme, ADP-Glo luminescence, 60 min; stronger effect = lower value; P48426; active = max response of -50% or lower; inconclusive = between -30% and -50%; inactive = -30% or higher; note: value at the top dose of about 77 µM; % is set by controls: 0 for no effect and ±100 for the full control effect
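Single end-point luminescence (ADP-Glo) quantified ADP from PI5P4Kalpha turnover; ATP 5 microM final, 1 h at RT, 0.1% CHAPS and 0.28 mM EGTA in HEPES pH 7.4.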
JMJD2A Tudor = blocks the human JMJD2A Tudor domain; O75164; AlphaScreen JMJD2A-Tudor / H3K4me3 peptide binding; Potency, µM (titrated, usually from 114 µM), without a hit: at the top dose activity change, negative = inhibition, hits mostly inhibitors; actives 4.4% (n = 390,000); AID 504339; note: potency is the fitted concentration of half-maximal effect; % is set by controls: 0 for no effect and ±100 for the full control effect; nearly all actives have a fitted effect of over 50% in size
HP1b chromo inh = blocks HP1-beta chromodomain binding to methylated histone tails | AID 540317 | P83916 | AlphaScreen HP1-beta / biotin-H3K9me3 peptide binding | actives 0.56% (n = 390,000) | Potency, µM (series often up to 114 µM), inactives show at the top dose activity change, negative = inhibition, hits mostly inhibitors; note: potency is the fitted concentration of half-maximal effect; nearly all actives have a fitted effect of over 70% in size
Target sequence (P83916 whole entry, looked up): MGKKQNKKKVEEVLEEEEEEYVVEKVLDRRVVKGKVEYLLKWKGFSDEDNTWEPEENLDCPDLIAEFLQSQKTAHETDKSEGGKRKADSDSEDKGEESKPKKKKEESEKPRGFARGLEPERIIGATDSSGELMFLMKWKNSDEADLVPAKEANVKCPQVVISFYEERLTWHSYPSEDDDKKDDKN
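AlphaScreen: HP1-beta (50 nM) preformed 30 min with biotin-H3(1-18)K9me3 peptide (50 nM) in PBS pH 7.4, 0.01% Tween-20. Compound added for 30 min at RT, then streptavidin donor/nickel chelate acceptor beads (10 ug/mL) for 30 min.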
L3MBTL1 block = inhibitors of human L3MBTL1 | Potency, µM (highest dose often 57.1 µM), inactives show top-dose activity, negative = inhibition, hits mostly inhibitors | Q9Y468 | AlphaScreen L3MBTL1–H3K9me1 peptide binding | actives 0.66% (n = 230,000) | AID 485360; note: potency is the fitted concentration of half-maximal effect; % is set by controls: 0 for no effect and ±100 for the full control effect; nearly all actives have a fitted effect of over 60% in size
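L3MBTL1 (50 nM) pre-complexed 30 min with biotinylated H3(1-15)K9me1 peptide (75 nM), then compounds added for 30 min at room temperature; AlphaScreen streptavidin donor/nickel chelate acceptor beads (10 ug/mL final) read after 30 min dark incubation.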
KDM4E inh = JMJD2E (human) inhibition. actives 1.6% (n = 230,000). Potency, µM (doses to about 57.1 µM), inactives show at the top dose activity change, negative = inhibition, actives largely listed as inhibitors. AID 2147. JMJD2E catalytic domain, FDH-coupled NADH fluorescence (FDH is formaldehyde dehydrogenase); active = well fitted inhibition curve with a large enough effect, not every such curve was filed as active; inconclusive = small, poorly fitted or top-dose-only effect, or another doubt; inactive = no such curve, though single readings can be large or run the other way;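 note: potency is the fitted concentration of half-maximal effect; 0% = wells with enzyme and -100% = buffer wells without enzyme; nearly all actives have a fitted effect of over 50% in size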
Target sequence (B2RXH2 1-337 limits assumed): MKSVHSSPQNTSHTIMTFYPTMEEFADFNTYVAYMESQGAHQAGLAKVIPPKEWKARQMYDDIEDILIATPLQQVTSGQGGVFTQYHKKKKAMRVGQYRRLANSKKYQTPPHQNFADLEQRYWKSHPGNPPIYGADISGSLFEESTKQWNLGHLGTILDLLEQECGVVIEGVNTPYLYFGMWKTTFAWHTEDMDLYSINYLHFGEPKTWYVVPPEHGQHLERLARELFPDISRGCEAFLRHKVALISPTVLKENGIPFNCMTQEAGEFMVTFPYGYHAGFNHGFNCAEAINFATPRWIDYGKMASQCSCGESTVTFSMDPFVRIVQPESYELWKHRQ
Active calls of the source: *; ? = inconclusive; nt = not tested or not shown; [ ] = dose if it differs, or a comment. Unless noted, calls come from the whole dose curve; as a rule, active = well fitted inhibition curve with a large enough effect; inconclusive = small, poorly fitted or top-dose-only effect; inactive = no such curve, though single readings can be large or run the other way.

SMILES	BAZ2B block	PI5P4Ka inh	JMJD2A Tudor	HP1b chromo inh	L3MBTL1 block	KDM4E inh
O=C(c1ccc(F)cc1)N1CCc2c([nH]c3ccccc23)C1c1ccc(Cl)cc1 (stereo unspecified)	-29%	nt	?	0%[57 µM]	nt	nt
CCC(C)NCCOCCOc1ccc(C)cc1Br (stereo unspecified)	56µM*	nt	2.5µM*	?	3%	?
CCn1c(CN2CCN(c3cccc(Cl)c3)CC2)nc2c1c(=O)[nH]c(=O)n2C	-22%	nt	-31%	17%	nt	nt
N#Cc1c(N)n[nH]c1-c1cc2c([nH]1)CCCC2	?	?	?	-20%	2%	?
CCc1cccc(NC(=O)CCc2nc3cccnc3n2Cc2ccc(OC)cc2)c1	-5%	nt	-19%	8%	nt	nt
COc1ccccc1NS(=O)(=O)c1cc(NC(=O)c2cc[n+]([O-])cc2)ccc1N1CCCC1	nt	-25	63µM*	?	6%	?
C=CCn1c(O)c(N=NC(=S)Nc2ccc(OC)cc2)c2ccccc21	?	18	?	?	?	14%
N#Cc1c(Nc2cccc(F)c2)sc2c(O)cc(=O)[nH]c12	?	-76*	-21%	18%	?	-23%
COc1ccc(/C=C/C(=O)c2ccc(O)cc2O)cc1	nt	nt	nt	nt	nt	-1%
Cc1c(N=NC2=C(O)CC(C)(C)CC2=O)cc2c(c1[N+](=O)[O-])C(C)(C)CC2(C)C	?	23	22µM*	?	nt	-4%
CCN1CCCC1CNC(=O)c1ccc2c(c1)NC(=O)/C(=C\c1ccc(OC)c(OC)c1)S2 (stereo unspecified)	25µM*	-1	28µM*	-17%[57 µM]	nt	nt
CC(C)n1c(=S)[nH]c2scc(-c3cccs3)c2c1=O	50µM*	-82*	?	-15%	-1%	-20%
Cc1cccc(C)c1NC(=S)/N=C/N(C)C	-7%	-15	14µM*	-22%	6%	2%
COc1ccc(C2/C(=C(/O)c3ccccc3)C(=O)C(=O)N2CCO)cc1 (stereo unspecified)	8%	-1	-24%	11%	5%	0%
Cc1ccc(C)c(N=Nc2ccc(O)c3ncccc23)c1	20µM*	-9	8.9µM*	?	nt	?
Nc1n[nH]c(N)c1N=Nc1ccc2c(c1)OCO2	40µM*	-16	?	-5%	?	2%
NC(=O)[C@@H]1CCCNc2c(I)cc([N+](=O)[O-])cc2C(=O)N[C@@H](Cc2ccccc2)C(=O)N[C@@H](Cc2cnc[nH]2)C(=O)N1	50µM*	3	?	8%	-5%	10%
COc1ccc(C2C(C#N)=C(N)SC(N)=C2C#N)cc1OC	-11%	-60*	56µM*	6%	-9%[11.4 µM]	-28%
O=C(O)/C(=C\c1ccc(-c2ccccc2[N+](=O)[O-])o1)c1ccccc1	?	-3	?	-16%	-5%	nt
CN(C)c1ccc(-c2nc(-c3ccco3)no2)cc1[N+](=O)[O-]	-16%	nt	-12%	31%	nt	nt
COc1ccc(-n2c(CCc3ccccc3)nnc2SCC(=O)c2ccc(Cl)cc2)cc1	6%	4	-27%	18%	3%	-6%
CSc1nnc(-c2cc[n+](C)cc2)n1CCO	6%	-7	89µM*	7%	1%	-8%
Nc1c2c(nc3ccccc13)N(c1ccccc1)CC2	0%	7	35µM*	?	-5%	?
C=CCNC(=O)/C(C#N)=C/c1c(N2CCN(c3ccccc3)CC2)nc2c(C)cccn2c1=O	-15%	22	-11%	10%	nt	nt
O=C1c2ccccc2NC(c2ccc(-c3cccs3)o2)N1O (stereo unspecified)	?	nt	-19%	34%	0%	nt
COC(=O)c1ccc(C(=O)OC)c(NC(=O)CSc2cccc[n+]2[O-])c1	-3%	?	45µM*	?	15%	?
COc1ccccc1CNCC(=O)Nc1ccccc1-n1cccc1	50µM*	4	22µM*	?	-22%	?
O=C(c1ccc(-c2cccc([N+](=O)[O-])c2)o1)N1CCN(c2ccc([N+](=O)[O-])cc2)CC1	4%	1	-13%	1%	0%	nt
CCC1CCCCN1C(=O)c1ccc(OC2CCN(Cc3ccccn3)CC2)cc1 (stereo unspecified)	-24%	2	-21%	19%	nt	nt
CC(=O)Nc1cccc(-c2cc(NC=O)c3ncc(-c4cccc(C(C)=O)c4)n3c2)c1	nt	-55*	nt	nt	nt	nt
